Holding throughout (experiment): phage ELISA signal ratio (GST-PRM binding over GST background); higher = stronger binding of peptide-phage to the PRM
The target of experiment [1] is MAD2L1 2-205 HORMA (domain begin residue: 2, domain end residue: 205), Q13257. An outline of the steps: (§1)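 Approximately 48 individual clones from selection rounds 4 and 5 were tested by phage ELISA, and those scoring positive were sequenced. They came from five rounds of selecting an M13 phage library of randomized, cysteine-free, glycine-flanked hexadecapeptides on the gene-8 major coat protein against human peptide recognition domains fused to the C-terminus of glutathione S-transferase (GST) in 96-well plates. Each figure in the table is the ELISA signal on the GST-domain fusion relative to the signal on GST alone.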

Experiment [2] deals with HSPA9 438-651 HSP70 (domain begin residue: 438, domain end residue: 651), P38646. An outline of the steps: as §1
Experiment [3] addresses KARS 71-214 tRNA_anti-codon (domain begin residue: 71, domain end residue: 214), Q15046. An outline of the steps:
as §1

Experiment [4] deals with KDM6A 1-520 TPR_8 (domain begin residue: 1, domain end residue: 520), O15550. An outline of the steps: as §1
Experiment [5] deals with T1, LBR 1-67 LBR_tudor (domain begin residue: 1, domain end residue: 67), Q14739.
T1 chain: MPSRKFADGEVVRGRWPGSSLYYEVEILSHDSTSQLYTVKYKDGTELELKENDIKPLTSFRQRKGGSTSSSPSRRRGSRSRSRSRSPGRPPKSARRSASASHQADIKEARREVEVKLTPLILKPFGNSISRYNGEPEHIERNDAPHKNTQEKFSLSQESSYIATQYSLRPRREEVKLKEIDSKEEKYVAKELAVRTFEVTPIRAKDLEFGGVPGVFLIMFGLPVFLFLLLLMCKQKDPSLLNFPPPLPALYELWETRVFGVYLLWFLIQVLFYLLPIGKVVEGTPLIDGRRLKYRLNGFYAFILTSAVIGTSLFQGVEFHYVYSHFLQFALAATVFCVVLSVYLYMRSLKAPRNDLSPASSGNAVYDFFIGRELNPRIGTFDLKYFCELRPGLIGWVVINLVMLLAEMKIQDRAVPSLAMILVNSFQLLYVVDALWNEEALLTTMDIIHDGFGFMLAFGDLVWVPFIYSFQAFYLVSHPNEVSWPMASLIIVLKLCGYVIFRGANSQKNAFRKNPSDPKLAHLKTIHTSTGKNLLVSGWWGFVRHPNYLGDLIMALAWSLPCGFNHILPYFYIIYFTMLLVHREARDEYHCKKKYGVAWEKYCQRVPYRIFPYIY
An outline of the steps:
as §1

Experiment [6] concerns the target T2, IRS1 157-267 IRS (domain begin residue: 157, domain end residue: 267), P35568.
T2 chain: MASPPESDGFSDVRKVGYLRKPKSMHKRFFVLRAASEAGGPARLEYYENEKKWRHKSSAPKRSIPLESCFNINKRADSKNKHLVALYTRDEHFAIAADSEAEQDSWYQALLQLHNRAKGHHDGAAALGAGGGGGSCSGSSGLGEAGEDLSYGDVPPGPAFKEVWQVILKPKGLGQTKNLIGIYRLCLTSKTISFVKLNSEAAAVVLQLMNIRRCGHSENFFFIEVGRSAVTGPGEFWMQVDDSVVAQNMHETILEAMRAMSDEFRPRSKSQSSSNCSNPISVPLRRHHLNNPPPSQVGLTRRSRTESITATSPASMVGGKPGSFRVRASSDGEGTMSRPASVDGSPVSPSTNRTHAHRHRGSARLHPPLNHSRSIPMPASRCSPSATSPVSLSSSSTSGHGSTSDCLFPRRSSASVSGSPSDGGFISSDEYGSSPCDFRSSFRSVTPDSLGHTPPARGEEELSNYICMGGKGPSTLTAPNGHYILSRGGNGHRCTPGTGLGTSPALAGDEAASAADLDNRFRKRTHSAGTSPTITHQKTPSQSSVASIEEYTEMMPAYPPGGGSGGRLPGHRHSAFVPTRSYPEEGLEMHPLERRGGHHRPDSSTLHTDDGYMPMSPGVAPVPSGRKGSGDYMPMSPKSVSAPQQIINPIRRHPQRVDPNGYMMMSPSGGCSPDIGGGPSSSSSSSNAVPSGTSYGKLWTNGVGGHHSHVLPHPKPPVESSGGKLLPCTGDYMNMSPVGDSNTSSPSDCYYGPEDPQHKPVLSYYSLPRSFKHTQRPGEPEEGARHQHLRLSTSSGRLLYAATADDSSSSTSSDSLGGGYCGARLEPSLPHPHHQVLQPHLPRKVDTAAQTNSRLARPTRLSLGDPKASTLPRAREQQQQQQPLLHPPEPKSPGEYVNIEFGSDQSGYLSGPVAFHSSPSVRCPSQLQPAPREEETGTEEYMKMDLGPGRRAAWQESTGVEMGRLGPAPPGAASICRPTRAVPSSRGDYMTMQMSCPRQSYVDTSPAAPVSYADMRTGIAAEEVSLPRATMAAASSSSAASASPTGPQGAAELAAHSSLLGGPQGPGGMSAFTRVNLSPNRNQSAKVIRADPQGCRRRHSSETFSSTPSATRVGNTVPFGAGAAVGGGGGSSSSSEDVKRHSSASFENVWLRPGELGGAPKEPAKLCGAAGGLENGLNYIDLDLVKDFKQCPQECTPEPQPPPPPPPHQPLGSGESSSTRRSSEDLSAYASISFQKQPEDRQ
An outline of the steps:
as §1

For experiment [7], the target named is KMT2C 1055-1137 PHD (domain begin residue: 1055, domain end residue: 1137). An outline of the steps: as §1

Chain of HSPA9 438-651 HSP70 (domain begin residue: 438, domain end residue: 651), P38646 (P38646 whole entry): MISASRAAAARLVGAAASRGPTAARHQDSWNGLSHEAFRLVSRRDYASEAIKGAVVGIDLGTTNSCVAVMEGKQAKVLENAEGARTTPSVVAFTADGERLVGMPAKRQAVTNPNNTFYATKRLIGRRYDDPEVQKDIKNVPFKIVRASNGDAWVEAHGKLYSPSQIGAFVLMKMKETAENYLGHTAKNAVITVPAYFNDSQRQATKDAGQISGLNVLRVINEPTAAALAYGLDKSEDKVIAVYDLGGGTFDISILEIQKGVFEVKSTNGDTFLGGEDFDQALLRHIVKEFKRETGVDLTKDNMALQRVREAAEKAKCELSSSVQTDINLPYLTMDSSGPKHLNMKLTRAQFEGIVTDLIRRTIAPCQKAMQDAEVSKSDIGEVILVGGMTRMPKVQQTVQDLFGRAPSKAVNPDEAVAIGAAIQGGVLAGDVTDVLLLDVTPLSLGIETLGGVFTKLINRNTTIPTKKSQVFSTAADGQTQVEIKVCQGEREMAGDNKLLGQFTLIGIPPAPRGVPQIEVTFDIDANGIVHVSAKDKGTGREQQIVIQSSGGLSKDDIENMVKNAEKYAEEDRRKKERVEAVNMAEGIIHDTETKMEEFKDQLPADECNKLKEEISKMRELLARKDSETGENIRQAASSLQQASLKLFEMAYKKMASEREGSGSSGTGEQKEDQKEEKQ
Chain of KDM6A 1-520 TPR_8 (domain begin residue: 1, domain end residue: 520), O15550 (O15550 whole entry): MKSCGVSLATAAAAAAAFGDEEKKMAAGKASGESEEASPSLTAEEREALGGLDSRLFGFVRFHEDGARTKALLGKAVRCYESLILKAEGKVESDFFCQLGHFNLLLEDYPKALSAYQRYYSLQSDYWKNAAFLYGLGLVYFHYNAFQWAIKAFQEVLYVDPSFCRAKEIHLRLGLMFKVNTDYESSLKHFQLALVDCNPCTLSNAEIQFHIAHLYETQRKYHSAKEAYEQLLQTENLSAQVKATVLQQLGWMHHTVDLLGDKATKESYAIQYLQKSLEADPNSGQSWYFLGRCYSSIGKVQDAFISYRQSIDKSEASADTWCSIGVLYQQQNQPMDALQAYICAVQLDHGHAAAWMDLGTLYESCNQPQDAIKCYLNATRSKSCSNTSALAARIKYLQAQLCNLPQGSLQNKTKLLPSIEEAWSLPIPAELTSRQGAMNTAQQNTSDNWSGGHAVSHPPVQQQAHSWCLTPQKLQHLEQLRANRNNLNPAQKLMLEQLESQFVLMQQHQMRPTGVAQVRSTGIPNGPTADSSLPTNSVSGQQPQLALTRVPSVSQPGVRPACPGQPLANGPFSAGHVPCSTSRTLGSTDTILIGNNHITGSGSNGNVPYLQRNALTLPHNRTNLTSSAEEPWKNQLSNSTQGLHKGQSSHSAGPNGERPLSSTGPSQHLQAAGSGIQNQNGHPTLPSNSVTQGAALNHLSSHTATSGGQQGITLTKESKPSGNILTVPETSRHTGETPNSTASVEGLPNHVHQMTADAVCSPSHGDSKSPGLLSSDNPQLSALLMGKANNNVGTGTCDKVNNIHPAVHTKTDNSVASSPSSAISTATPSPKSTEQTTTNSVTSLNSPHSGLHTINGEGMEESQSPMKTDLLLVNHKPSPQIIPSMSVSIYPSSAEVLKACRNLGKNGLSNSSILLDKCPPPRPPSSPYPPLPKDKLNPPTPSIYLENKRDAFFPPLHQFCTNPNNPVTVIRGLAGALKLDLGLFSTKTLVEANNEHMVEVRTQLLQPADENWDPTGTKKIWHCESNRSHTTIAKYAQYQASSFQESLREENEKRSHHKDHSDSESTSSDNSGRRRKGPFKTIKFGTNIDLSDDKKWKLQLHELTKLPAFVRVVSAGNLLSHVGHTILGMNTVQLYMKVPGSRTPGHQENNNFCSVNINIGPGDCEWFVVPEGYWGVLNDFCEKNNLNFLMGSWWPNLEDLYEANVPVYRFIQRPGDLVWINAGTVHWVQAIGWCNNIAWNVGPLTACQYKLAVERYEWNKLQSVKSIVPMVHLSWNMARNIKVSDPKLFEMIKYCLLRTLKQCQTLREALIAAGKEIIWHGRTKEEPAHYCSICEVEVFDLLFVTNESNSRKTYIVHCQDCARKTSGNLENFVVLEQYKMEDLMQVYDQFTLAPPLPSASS
Chain of KARS 71-214 tRNA_anti-codon (domain begin residue: 71, domain end residue: 214), Q15046 (Q15046 whole entry, looked up, tested part not stated): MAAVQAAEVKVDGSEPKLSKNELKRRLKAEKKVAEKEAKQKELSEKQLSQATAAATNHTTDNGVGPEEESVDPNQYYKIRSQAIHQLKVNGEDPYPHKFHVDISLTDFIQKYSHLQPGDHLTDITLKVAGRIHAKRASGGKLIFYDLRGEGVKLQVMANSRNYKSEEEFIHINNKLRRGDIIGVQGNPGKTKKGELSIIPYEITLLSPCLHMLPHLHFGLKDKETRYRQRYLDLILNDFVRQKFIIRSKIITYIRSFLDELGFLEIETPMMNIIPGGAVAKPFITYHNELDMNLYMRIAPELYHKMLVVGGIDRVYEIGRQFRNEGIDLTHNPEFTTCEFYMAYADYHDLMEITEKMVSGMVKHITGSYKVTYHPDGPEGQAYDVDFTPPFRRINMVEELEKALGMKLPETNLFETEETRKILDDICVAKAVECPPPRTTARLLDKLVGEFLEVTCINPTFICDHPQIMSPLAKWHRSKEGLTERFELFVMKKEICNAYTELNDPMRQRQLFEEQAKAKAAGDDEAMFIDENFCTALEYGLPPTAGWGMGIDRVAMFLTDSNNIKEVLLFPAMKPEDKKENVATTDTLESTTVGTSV
Chain of MAD2L1 2-205 HORMA (domain begin residue: 2, domain end residue: 205), Q13257 (Q13257 whole entry, the tested form may be a part): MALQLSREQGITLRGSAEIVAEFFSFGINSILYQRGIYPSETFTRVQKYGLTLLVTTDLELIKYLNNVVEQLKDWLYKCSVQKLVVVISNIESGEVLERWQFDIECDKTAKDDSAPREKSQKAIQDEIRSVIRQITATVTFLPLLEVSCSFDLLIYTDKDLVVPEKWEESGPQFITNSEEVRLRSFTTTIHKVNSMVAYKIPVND

As to SGEWFKLPSFDEPRKG, in experiment [1], the “phage ELISA signal ratio” value worked out at 6.3. With PYGLTAEGYERFLWLV, the “phage ELISA signal ratio” value in experiment [2] came out at 28. Consider ETWADYFNVPISWIHE, for which the “phage ELISA signal ratio” value in experiment [3] worked out at 18.1. Take QWLEWISPEIDFTPME: the “phage ELISA signal ratio” value in experiment [4] came to 3.57.

With DNAMVIWHSTTELYQH, the “phage ELISA signal ratio” value in experiment [4] was found to be 3.82. For DDVTWMWPPGGYFVNM, the “phage ELISA signal ratio” value in experiment [5] stood at 4.54.

GYENWIPEGYRWQDWK: in experiment [6], the “phage ELISA signal ratio” value came to 18.

WAEELYHSTQWLGVTE: the “phage ELISA signal ratio” value in experiment [4] came out at 5.83.

As for VFTFTMSWDAWEYILY, the “phage ELISA signal ratio” value in experiment [2] came to 18.4.

FETLEVIPGLGEFFKQ: the “phage ELISA signal ratio” value in experiment [7] came out at 6.9. Consider DLQQWIIDFYIHSMET, for which, in experiment [2], the “phage ELISA signal ratio” value worked out at 20.6.

For NYIEHMYDSMMYGSMT, the “phage ELISA signal ratio” value in experiment [4] turned out to be 8.78.

EQWEIEWLEHFNTYWE: in experiment [3], the “phage ELISA signal ratio” value was 17.2. For the molecule SPNVVEYPDWFMWAIE, the “phage ELISA signal ratio” value in experiment [4] turned out to be 7.87. On the same count and under the same terms, the same measure for VEVDYFNSMYEAMSFM: 4.78.
